# Compound activity (PubChem BioAssay)
# A selection: hits, their analogues and other compounds. The true share with any hit is near 8%.
# FMDV antiviral = foot and mouth disease virus antiviral activity | FMDV antiviral cell-based qHTS | Potency, µM (doses to about 57.9 µM), actives largely listed as inhibitors | 410,000 tested, 1.2% active | AID 1159524; calls by dose curve; tested in HEK293T cells; further: read-out not given here; nearly all actives have a fitted effect of over 45% in size
# SARS PLpro yeast = blocks SARS-CoV papain-like protease in a yeast assay; S. cerevisiae expressing SARS-CoV PLpro, growth rescue; Potency, µM (titrated, usually from 32.9 µM), hits mostly activators; 330,000 tested, 0.19% active; AID 485353; calls by dose curve; further: nearly all actives have a fitted effect of over 55% in size
# Lassa entry inh = inhibitors of Lassa virus binding or cell entry; Lassa virus pseudotype entry inhibition, cell reporter; 300,000 tested, 1.2% active; Potency, µM (series often up to 37.9 µM), most hits filed as inhibitors; calls by dose curve; tested in HEK293 cells; further: nearly all actives have a fitted effect of over 50% in size
# HCMV antiviral = blocks human cytomegalovirus replication. HFF cells, HCMV-luciferase reporter, 72 h; stronger effect = lower value. activity change, negative = inhibition, % at 57.5 µM. 410,000 tested, 4.5% active; in the data active means activity change below about -60%; inconclusive means no clear call, values can overlap the other calls; inactive means above about -39%
#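 Two compound doses tested in HFFs infected with HCMV-luciferase, MOI 1 PFU/cell, 72 h at 37C. Lysate luminescence read with OneGlo; data normalized against buffer-only and 10uM Salinomycin inhibitor controls.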
# HCV inh = blocks hepatitis C virus | 340,000 tested, 3.4% active | Potency, µM (highest dose often 41.8 µM), most hits filed as inhibitors | Huh7.5.1 HCVcc-Cre infection, luciferase reporter, 44 h; active means well fitted inhibition curve with a large enough effect; inconclusive means small, poorly fitted or top-dose-only effect, or another doubt; inactive means no such curve, though single readings can be large or run the other way
#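 Compounds are dispensed onto cells plated 4 h earlier at 1,000 per well, with HCVcc-Cre virus (about 0.5 moi) added next. Following 44 h of culture, luminescent signal is measured for 15 sec after 15 min with substrate at room temperature.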
# MARV entry inh = inhibitors of Marburg virus binding or cell entry | Marburg virus pseudotyped entry inhibition, cell reporter | Potency, µM (titrated, usually from 37.8 µM), usual class: inhibitors | 300,000 tested, 1.8% active | AID 540276; calls by dose curve; tested in HEK293 cells
# A number is an active result; n = inactive; u = inconclusive; x = no result shown; ! = not confirmed by another sample; [ ] = remark or other dose.
SMILES,FMDV antiviral,SARS PLpro yeast,Lassa entry inh,HCMV antiviral,HCV inh,MARV entry inh
COc1ccc2cc([C@H](C)C(=O)N(C)Cc3ccccc3N3CCCC3)ccc2c1,n,n,u,n,10µM,u
CCOc1ccc(-c2nnc(SCC(=O)Oc3ccccc3)o2)cc1,n,x,n,u,x,u
CC(C)COc1ccc(C(=O)Nc2nnc(S(=O)(=O)N(C)Cc3ccco3)s2)cc1,n,x,n,n,x,x
COC(=O)c1ccc(NC(=O)N2CCN(c3nnc(C)c4c(C)n(-c5ccccc5)nc34)CC2)cc1,n,x,n,n,x,x
CCN1C(=NCc2ccc(OC)cc2)NC(c2cccc(F)c2)C(C(=O)OC)=C1C (stereo not drawn),x,x,x,x,x,n
CCCCCc1c(-c2ccc(Cl)cc2)ncn1CCc1ccccc1OC,n,x,x,-75,x,x
CCOc1ccccc1CNC(=O)c1ccc2c(c1)nc1n2CCCCC1,n,x,5µM,-68,x,x
Cc1cc(OC(C)C(=O)N(Cc2ccc(N(C)C)cc2)Cc2ccco2)ccc1Cl (stereo not drawn),n,x,n,n,x,n
O=[N+]([O-])c1ccc(O)c(-c2nc(-c3ccccc3)c(-c3cccs3)[nH]2)c1,u,n,u,-102.6,6.31µM,u
CCOC(=O)c1ccc(NC(=O)CCc2nc(-c3cccc(C)c3)no2)cc1,u,n,n,n,8.91µM,n
O=C(CS(=O)(=O)c1cccc2nsnc12)NCc1ccc(Cl)cc1,n,x,u,n,x,x
COc1ccc(CNC(=O)c2sc(=O)n(Cc3ccc(-c4ccccc4)cc3)c2C)cc1OC,16µM,x,x,u,x,x
CNCCC=C1c2ccccc2CCc2ccccc21,u,n,20.6µM,n,n[8.37 µM],7.08µM
Cc1ccc(NC(=O)Cn2c(=O)n(CCC(=O)N3CCc4ccccc4C3)c(=O)c3ccccc32)cc1,n,x,n,n,x,n
Cc1c(C(=O)NCc2ccc(F)cc2)oc2ccc(S(=O)(=O)N3CCOCC3)cc12,u,n,x,u,u,u
Cc1ccc(N=Nc2ccc(O)cc2)c(Br)c1,n,n,10µM,n,n,u
CCOC(=O)c1c(C)[nH]c(C(=O)OCc2ccccc2F)c1C,n,n,10µM,n,u,u
Cn1nc(-c2ccc(C(=O)O)cc2)c2ccccc2c1=O,n,n,n,n,n,n
N#C/C(=N/Nc1ccc(OC(F)(F)F)cc1)C(N)=S,n,n,x,-98,u,x
Cc1nc(N)sc1-c1csc(Nc2cccc(O)c2)n1,n,n,n,n,u,n
COc1ccc(NC(=O)COc2ccc(C)c(C)c2)cc1S(=O)(=O)N1CCCCC1,u,n,u,n,u,u
Cc1ccc2c(=O)c(C(=O)c3cccc(Cl)c3)cn(CC(=O)Nc3ccc4c(c3)OCCO4)c2n1,n,x,u,n,x,x
O=C(Nc1cc(S(=O)(=O)Nc2ccc(Cl)cc2)ccc1N1CCCCC1)c1ccc(F)cc1,n,n,u,-64,7.1µM,u
CC(O)(COc1ccccc1)c1ccc2c(c1)CN(Cc1cccc3cccnc13)CCO2 (stereo not drawn),n,x,x,x,x,x
COc1cc(C=C2C(=O)C=CC2=O)ccc1O,u,x,x,-87.9,x,x
SMILES,FMDV antiviral,SARS PLpro yeast,Lassa entry inh,HCMV antiviral,HCV inh,MARV entry inh
Cc1ccc(NC(=O)CSCC(=O)Nc2cccc(S(=O)(=O)N3CCCCCC3)c2)cc1,n,n,x,n,13µM,x
CCCc1cc(C(=O)Nc2c(C)nn(Cc3ccc(C)cc3)c2C)no1,u,x,n,n,x,u
COc1cccc(/C=N/NC(N)=S)c1OCc1ccccc1Cl,u,u,n,-78,u,u
COC(c1ccc2c(c1)CN(C(=O)Cn1nc(C)c3ccccc3c1=O)CCO2)C1CCCCC1 (stereo not drawn),n,x,x,x,x,x
O=C(O)c1cccc2c1Cc1cc([N+](=O)[O-])ccc1-2,n,x,n,-97.1,n,n
CCCN(CCC)CCNC(=O)Cn1ncc2c([nH]c3ccc(C)cc32)c1=O,n,x,n,n,x,x
CC(C)C(C)(C#N)NC(=O)CSc1nc2scc(-c3ccco3)c2c(=O)n1-c1ccccc1 (stereo not drawn),n,n,n,n,u,n
CCn1c(=NC(=O)CCS(=O)(=O)c2ccccc2)sc2cccc(OC)c21,20µM,n,u,-74,x,u
CCCCC[C@@H]1[C@@H]2C(=C(OCC)C[C@@H]3C(=O)N(c4ccccc4)C(=O)[C@H]23)[C@H](c2ccccc2)N1S(=O)(=O)c1ccc(C)cc1,n,x,x,n,x,x
CN(C)c1ccc(C(=O)NCc2ccc3c(c2)CCN3C(=O)c2ccccc2)cc1,n,x,n,n,x,x
CC(=O)Nc1ccc(NC(=O)CCc2nc3cccnc3n2Cc2cccs2)cc1,n,x,n,n,x,n
N#C/C(=C\c1c[nH]c2ccccc12)C(=O)Nc1ncc(Cc2ccc(Cl)cc2Cl)s1,n,n,u,n,35µM,u
N#C/C(=C/C=C/c1ccccc1)C(=O)Nc1ccccc1,n,n,u,n,n,2.91µM
Cc1ccc(NC(=O)COc2ccccc2C#N)cc1S(=O)(=O)N1CCCCCC1,u,n,x,n,10µM,x
O=C(CSc1nc2ccccc2c(=O)n1-c1ccc(F)cc1)Nc1ccc(C(=O)O)cc1,n,n,n,n,n,n
C[C@H]1[C@@H](NS(=O)(=O)c2ccc(Br)cc2)CC[C@@]23CCCN2C(=O)CCC[C@@H]13,x,x,x,n,x,x
COc1ccc(-c2noc(CSc3nnc(-c4ccncc4)n3-c3ccc(C)c(C)c3)n2)cc1,n,x,n,n,x,u
CCOC(=O)N1CCN(C(=O)c2cc3c(-c4cccc(OC)c4)nn(C)c3s2)CC1,u,n,u,n,8.9µM,u
Cc1noc(C)c1COC(=O)c1cc(=O)[nH]c2ccccc12,n,n,n,u,n,n
Cc1ccc(C(C)C)c(OCc2nn(CC(=O)c3ccc(Cl)cc3)c3[n+]2CCCCC3)c1,31.6µM,n,u,-111.8,u,u
COc1cc([N+](=O)[O-])c2ncsc2c1,n,n,n,n,n,n
CCOC(=O)c1ccc(Nc2c(-c3ccc(N(C)C)cc3)nc3nc[nH]n23)cc1,n,x,n,n,x,x
Cc1ccc(S(=O)(=O)N2CCCCC2)cc1NC(=O)COC(=O)c1cccn1C,n,n,x,n,13µM,x
O=c1[nH]c2ccccc2n1CCCN1CCC(n2c(=O)[nH]c3cc(Cl)ccc32)CC1,u,n,u,-78.5,u,11.2µM!
CN(C)c1ccc(/C=C/C=C2/SC(=S)N(c3ccccc3)C2=O)cc1,u,n,n,n,n,n
COc1ccc2sc(-c3ccccc3OC)c(-c3ccc(OCCN(C)C)cc3)c2c1,n,n,x,n,10µM,x
CCOc1ccc(CC(=O)Nc2nccs2)cc1,n,n,n,n,n,n
